Measurements: ChEMBL document CHEMBL1961873, “Compounds: GSK PKIS; Assays: Nanosyn kinase panel” (2012)

How the values were obtained:
[1] = target: RAC-alpha serine/threonine-protein kinase (Homo sapiens) (UniProt P31749); conditions: at 0.1 µM
[2] = target: RAC-alpha serine/threonine-protein kinase (Homo sapiens) (UniProt P31749); conditions: at 1 µM
[3] = target: RAC-beta serine/threonine-protein kinase (Homo sapiens) (UniProt P31751); conditions: at 0.1 µM
[4] = target: RAC-beta serine/threonine-protein kinase (Homo sapiens) (UniProt P31751); conditions: at 1 µM
[5] = target: RAC-gamma serine/threonine-protein kinase (Homo sapiens) (UniProt Q9Y243); conditions: at 0.1 µM
[6] = target: RAC-gamma serine/threonine-protein kinase (Homo sapiens) (UniProt Q9Y243); conditions: at 1 µM
[7] = target: G protein-coupled receptor kinase 6 (Homo sapiens) (UniProt P43250); conditions: at 0.1 µM
[8] = target: G protein-coupled receptor kinase 6 (Homo sapiens) (UniProt P43250); conditions: at 1 µM
[9] = target: T1, Rhodopsin kinase GRK7 (Homo sapiens) (UniProt Q8WTQ7); conditions: at 0.1 µM
T1 sequence (whole entry): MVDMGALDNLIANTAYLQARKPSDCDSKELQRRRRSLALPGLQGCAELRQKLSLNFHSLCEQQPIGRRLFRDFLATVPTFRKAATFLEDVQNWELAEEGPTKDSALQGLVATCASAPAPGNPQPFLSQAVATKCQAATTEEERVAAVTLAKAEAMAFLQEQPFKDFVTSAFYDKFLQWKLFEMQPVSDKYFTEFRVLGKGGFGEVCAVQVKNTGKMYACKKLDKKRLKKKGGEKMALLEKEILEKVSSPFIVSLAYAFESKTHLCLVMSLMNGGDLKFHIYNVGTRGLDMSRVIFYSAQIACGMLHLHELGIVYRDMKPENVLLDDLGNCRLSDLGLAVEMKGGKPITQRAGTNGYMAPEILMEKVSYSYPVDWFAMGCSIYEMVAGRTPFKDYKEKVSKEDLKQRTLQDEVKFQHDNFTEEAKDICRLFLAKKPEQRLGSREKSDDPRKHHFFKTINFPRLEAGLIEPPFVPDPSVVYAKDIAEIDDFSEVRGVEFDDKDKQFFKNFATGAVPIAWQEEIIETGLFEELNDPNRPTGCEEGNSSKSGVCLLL

[10] = target: T1, Rhodopsin kinase GRK7 (Homo sapiens); conditions: at 1 µM
[11] = target: Serine/threonine-protein kinase MRCK alpha (Homo sapiens) (UniProt Q5VT25); conditions: at 0.1 µM
[12] = target: Serine/threonine-protein kinase MRCK alpha (Homo sapiens) (UniProt Q5VT25); conditions: at 1 µM
[13] = target: Serine/threonine-protein kinase MRCK beta (Homo sapiens) (UniProt Q9Y5S2); conditions: at 0.1 µM
[14] = target: Serine/threonine-protein kinase MRCK beta (Homo sapiens) (UniProt Q9Y5S2); conditions: at 1 µM
[15] = target: Ribosomal protein S6 kinase alpha-5 (Homo sapiens) (UniProt O75582); conditions: at 0.1 µM
[16] = target: Ribosomal protein S6 kinase alpha-5 (Homo sapiens) (UniProt O75582); conditions: at 1 µM
[17] = target: Ribosomal protein S6 kinase alpha-4 (Homo sapiens) (UniProt O75676); conditions: at 0.1 µM
[18] = target: Ribosomal protein S6 kinase alpha-4 (Homo sapiens) (UniProt O75676); conditions: at 1 µM
[19] = target: Ribosomal protein S6 kinase beta-1 (Homo sapiens) (UniProt P23443); conditions: at 0.1 µM
[20] = target: Ribosomal protein S6 kinase beta-1 (Homo sapiens) (UniProt P23443); conditions: at 1 µM

Chain of Ribosomal protein S6 kinase alpha-5 (Homo sapiens) (O75582 whole entry, looked up): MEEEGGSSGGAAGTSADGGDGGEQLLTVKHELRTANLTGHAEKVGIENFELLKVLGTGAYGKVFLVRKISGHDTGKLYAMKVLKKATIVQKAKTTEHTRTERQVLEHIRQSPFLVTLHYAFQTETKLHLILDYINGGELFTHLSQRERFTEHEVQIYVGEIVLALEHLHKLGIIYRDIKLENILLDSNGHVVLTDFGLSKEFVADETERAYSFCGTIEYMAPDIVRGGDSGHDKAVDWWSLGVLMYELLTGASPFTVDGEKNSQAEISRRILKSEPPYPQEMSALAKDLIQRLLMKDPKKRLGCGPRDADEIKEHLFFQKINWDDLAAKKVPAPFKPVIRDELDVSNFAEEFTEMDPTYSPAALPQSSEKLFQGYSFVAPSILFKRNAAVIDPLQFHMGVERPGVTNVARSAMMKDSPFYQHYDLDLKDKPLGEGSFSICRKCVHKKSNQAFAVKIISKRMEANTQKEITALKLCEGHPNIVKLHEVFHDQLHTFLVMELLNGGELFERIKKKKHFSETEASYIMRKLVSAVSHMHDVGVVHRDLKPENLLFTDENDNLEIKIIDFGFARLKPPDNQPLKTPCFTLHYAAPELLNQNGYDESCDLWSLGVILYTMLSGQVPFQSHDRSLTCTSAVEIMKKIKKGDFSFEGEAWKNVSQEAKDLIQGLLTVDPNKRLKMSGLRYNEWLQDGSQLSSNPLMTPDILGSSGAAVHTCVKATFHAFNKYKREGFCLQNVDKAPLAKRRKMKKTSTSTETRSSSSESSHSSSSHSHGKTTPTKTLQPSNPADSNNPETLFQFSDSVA
Chain of Serine/threonine-protein kinase MRCK beta (Homo sapiens) (Q9Y5S2 whole entry): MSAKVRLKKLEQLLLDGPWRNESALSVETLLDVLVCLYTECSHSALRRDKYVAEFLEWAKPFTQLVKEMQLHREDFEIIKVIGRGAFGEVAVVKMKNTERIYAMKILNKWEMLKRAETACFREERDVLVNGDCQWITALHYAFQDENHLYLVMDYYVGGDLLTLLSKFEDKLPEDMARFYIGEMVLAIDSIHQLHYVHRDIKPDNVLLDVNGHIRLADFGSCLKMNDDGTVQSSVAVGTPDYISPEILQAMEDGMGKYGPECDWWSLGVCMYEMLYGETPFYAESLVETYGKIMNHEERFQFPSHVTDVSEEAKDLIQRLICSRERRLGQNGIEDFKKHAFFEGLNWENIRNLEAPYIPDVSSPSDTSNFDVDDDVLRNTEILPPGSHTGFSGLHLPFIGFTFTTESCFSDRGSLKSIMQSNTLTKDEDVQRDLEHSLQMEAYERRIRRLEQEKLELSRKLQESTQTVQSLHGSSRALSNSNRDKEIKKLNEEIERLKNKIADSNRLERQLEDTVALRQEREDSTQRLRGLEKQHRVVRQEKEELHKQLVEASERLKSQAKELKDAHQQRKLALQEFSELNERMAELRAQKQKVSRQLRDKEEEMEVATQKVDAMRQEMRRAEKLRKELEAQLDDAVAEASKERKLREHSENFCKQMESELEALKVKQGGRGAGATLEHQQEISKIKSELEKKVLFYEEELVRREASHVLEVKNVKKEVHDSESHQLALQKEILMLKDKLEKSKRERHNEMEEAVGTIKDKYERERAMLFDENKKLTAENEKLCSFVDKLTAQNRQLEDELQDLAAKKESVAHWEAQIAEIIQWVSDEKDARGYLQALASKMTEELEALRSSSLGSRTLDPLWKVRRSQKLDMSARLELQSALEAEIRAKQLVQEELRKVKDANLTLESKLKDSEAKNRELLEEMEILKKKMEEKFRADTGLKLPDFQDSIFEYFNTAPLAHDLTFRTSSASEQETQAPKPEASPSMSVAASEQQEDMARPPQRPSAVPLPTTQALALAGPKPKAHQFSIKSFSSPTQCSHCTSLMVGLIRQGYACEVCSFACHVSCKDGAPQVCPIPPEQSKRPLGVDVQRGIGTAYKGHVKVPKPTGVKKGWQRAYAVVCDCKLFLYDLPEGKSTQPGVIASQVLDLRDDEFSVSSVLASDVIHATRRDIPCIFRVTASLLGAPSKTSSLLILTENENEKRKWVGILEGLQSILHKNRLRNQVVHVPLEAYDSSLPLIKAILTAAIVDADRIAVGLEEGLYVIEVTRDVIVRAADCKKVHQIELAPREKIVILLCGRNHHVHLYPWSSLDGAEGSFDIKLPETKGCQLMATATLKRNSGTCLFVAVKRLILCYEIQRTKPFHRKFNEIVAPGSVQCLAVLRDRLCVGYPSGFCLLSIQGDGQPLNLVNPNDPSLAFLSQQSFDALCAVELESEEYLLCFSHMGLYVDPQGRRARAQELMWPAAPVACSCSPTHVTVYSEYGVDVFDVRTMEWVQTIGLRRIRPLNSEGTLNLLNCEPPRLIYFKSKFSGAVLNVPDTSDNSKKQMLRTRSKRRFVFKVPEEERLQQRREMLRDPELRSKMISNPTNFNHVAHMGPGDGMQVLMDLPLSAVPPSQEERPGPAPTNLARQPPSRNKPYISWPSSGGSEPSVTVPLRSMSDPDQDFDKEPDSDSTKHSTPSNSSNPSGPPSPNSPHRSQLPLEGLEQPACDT
Chain of RAC-gamma serine/threonine-protein kinase (Homo sapiens) (Q9Y243 whole entry): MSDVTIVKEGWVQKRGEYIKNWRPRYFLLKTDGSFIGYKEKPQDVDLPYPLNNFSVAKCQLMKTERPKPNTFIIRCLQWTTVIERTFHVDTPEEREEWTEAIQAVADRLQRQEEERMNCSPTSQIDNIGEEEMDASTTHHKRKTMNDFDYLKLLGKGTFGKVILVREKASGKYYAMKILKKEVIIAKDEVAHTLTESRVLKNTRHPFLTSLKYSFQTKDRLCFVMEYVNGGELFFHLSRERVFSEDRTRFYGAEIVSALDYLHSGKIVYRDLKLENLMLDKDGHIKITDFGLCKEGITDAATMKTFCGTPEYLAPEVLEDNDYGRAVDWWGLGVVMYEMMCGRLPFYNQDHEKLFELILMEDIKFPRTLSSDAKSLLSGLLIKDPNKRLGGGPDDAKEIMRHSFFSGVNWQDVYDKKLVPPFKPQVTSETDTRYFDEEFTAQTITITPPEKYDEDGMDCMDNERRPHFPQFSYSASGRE
Chain of Serine/threonine-protein kinase MRCK alpha (Homo sapiens) (Q5VT25 whole entry): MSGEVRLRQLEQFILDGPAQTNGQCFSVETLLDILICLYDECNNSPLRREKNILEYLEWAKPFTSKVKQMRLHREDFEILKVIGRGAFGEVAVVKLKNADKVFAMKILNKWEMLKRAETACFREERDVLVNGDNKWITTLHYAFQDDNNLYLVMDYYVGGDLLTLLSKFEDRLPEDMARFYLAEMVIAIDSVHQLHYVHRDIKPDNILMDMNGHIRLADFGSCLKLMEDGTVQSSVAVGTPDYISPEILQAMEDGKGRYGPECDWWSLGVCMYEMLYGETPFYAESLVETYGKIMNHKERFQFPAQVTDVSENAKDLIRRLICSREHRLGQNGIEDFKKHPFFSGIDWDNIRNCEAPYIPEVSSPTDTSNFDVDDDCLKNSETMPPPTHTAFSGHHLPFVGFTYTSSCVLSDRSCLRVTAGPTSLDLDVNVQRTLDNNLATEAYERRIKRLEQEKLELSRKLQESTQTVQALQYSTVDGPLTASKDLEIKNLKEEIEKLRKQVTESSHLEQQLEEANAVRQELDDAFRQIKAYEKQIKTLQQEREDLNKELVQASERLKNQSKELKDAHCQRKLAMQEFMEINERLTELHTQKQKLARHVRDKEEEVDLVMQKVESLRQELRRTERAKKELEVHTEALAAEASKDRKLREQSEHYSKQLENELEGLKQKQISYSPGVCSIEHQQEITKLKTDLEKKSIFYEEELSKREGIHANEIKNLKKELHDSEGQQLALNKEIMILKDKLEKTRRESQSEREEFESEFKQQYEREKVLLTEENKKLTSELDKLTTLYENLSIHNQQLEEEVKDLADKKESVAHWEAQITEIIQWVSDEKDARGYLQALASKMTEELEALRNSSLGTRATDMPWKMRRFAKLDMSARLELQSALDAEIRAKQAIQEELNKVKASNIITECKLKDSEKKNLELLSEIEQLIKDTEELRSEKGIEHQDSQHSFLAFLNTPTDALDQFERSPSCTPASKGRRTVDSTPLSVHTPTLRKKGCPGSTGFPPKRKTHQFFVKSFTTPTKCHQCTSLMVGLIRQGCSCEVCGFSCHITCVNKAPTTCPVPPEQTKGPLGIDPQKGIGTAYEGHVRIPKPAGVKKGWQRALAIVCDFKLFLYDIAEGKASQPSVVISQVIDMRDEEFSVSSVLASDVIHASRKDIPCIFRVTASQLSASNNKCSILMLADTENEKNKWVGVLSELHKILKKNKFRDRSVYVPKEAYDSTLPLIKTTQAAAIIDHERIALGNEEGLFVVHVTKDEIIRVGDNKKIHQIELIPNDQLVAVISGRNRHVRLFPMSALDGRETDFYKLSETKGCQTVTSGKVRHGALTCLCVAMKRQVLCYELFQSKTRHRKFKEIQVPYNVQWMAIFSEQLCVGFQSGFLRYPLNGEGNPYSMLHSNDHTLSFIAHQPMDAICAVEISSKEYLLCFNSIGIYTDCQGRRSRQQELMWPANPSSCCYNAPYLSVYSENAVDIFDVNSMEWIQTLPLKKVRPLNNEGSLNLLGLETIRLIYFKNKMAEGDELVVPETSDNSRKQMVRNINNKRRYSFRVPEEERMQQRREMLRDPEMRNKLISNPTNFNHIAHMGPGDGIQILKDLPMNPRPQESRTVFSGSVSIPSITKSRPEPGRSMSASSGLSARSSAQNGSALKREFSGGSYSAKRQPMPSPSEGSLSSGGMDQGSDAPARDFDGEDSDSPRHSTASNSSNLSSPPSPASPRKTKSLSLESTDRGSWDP

| SMILES | inhibition [1] | inhibition [2] | inhibition [3] | inhibition [4] | inhibition [5] | inhibition [6] | inhibition [7] | inhibition [8] | inhibition [9] | inhibition [10] | inhibition [11] | inhibition [12] | inhibition [13] | inhibition [14] | inhibition [15] | inhibition [16] | inhibition [17] | inhibition [18] | inhibition [19] | inhibition [20] |
| --- | --- | --- | --- | --- | --- | --- | --- | --- | --- | --- | --- | --- | --- | --- | --- | --- | --- | --- | --- | --- |
| COc1ccc(-c2nn3ncccc3c2-c2ccnc(Nc3ccc(Cl)c(C(F)(F)F)c3)n2)cc1 | 0.26% | 0.27% | 1.16% | 0.96% | 3.64% | -0.03% | 6.26% | 9.79% | 4.07% | 8.67% | -0.16% | 3.43% | -1.37% | 0.06% | 1.49% | 1.69% | 0.22% | 2.02% | 0.17% | 2.22% |
| Nc1ncnc2occ(-c3ccc(NC(=O)Nc4cc(C(F)(F)F)cc(C(F)(F)F)c4)cc3)c12 | -0.23% | 0.58% | 1.95% | 2.09% | 1.26% | 1.13% | -2.78% | -6.02% | -0.71% | -8.6% | -0.38% | -1.97% | 0.11% | 1.52% | 3.6% | 25.2% | -0.06% | 20.1% | 17% | 65.8% |
| COc1cc2ncn(-c3cc(OCc4ccccc4C(F)(F)F)c(C(N)=O)s3)c2cc1OC | -2.43% | -2.44% | -2.6% | -2.54% | -3.14% | -1.66% | 0.88% | 0.91% | 9.69% | 6.72% | -5.9% | -3.27% | -0.23% | -0.14% | 1.71% | 1.02% | 2.52% | 5.14% | 1.44% | 3.22% |
| Cc1nn(C)c2cc(N(C)c3ccnc(Nc4cccc(S(N)(=O)=O)c4)n3)ccc12 | 0.47% | 0.23% | 1.6% | 2.15% | 1.22% | 1.54% | 3.92% | 3.28% | 2.2% | 10.5% | -1.1% | 2.42% | 1.01% | 3.81% | 10.5% | 11.1% | 4.88% | 6.94% | 2.3% | 2.85% |
| Cc1cc(O)cc(C)c1/C=C/c1cncc(-c2nn[nH]n2)c1 | -2.92% | -4.1% | -1.95% | -2.32% | -2.52% | -2.46% | 1.06% | 5.14% | 2.35% | 4.65% | -0.28% | -0.43% | 0.47% | 0.57% | 3.79% | 1.87% | 1.46% | 2.78% | 1.11% | 1.97% |
| CC(=O)Nc1cccc(C#Cc2cncnc2Nc2ccc(OCc3cccc(F)c3)c(Cl)c2)n1 | -0.69% | 0.42% | -1.3% | -0.21% | -1.1% | -0.11% | 0.73% | 6.19% | 1.16% | 11.2% | 2.04% | 4.47% | 0.72% | 3.16% | 8.63% | 10.1% | 2.79% | 4.81% | 0.05% | 0.93% |
| O=C1NC(=O)C(c2cccc(Cl)c2)=C1Nc1ccc(O)c(Cl)c1 | 0.39% | 1.25% | 0.32% | -0.16% | 0.98% | 0.23% | 2.15% | 1% | 0.66% | 6.41% | 0.28% | 3.73% | 1.27% | 2.02% | 0.69% | 2.04% | 0.07% | 3.61% | 0.45% | 0.8% |
| CCc1cccc(NC(=O)Nc2ccc(Oc3ccc4nc(NC(=O)OC)[nH]c4c3)cc2)c1 | 1.36% | 0.06% | 1.23% | 1.45% | 2.78% | -0.71% | 2.37% | 2.68% | 4.8% | 15.6% | 1.75% | 2.04% | 0.03% | 0.65% | -4.58% | -1.65% | 1.22% | 1.3% | 4.31% | 5.19% |
| NS(=O)(=O)c1ccc(N/N=C2\C(=O)Nc3ccc(C(=O)NCCc4c[nH]cn4)cc32)cc1 | 1.49% | 0.74% | 3.41% | 1.59% | 1.65% | 2.39% | 5.89% | 9.39% | 5.2% | 7.5% | -0.15% | 2.43% | 1.24% | 2.13% | 4.49% | 5.44% | 4.34% | 18.7% | 2.49% | 8.75% |
| Fc1cccc(COc2ccc(Nc3ncnc4cc(-c5ccc[nH]5)sc34)cc2Cl)c1 | -3.51% | -3.04% | -2.34% | -1.49% | -3.34% | -3.78% | 5% | 2.64% | 1.96% | 13.6% | -0.43% | -1.14% | 0.61% | 0.75% | 0.34% | 0.11% | 3.11% | 4.08% | 0.99% | 1.05% |
| CNC(=O)c1cncc(/C=C/c2c(Cl)cccc2Cl)c1 | -2.98% | -2.11% | -2.93% | -2.77% | -3.04% | 0.11% | 3.3% | 4.35% | 10.6% | 8.22% | 4.22% | 1.78% | 0.12% | 0.52% | 0.58% | 1.1% | 2.15% | 3.75% | 1.85% | 2.12% |
| c1cnn2ncc(-c3ccnc(Nc4ccc5c(c4)OCCO5)n3)c2c1 | 0.86% | 0.95% | 2.29% | 1.47% | 1.09% | 2.1% | 7.21% | 4.01% | 4.35% | 2.89% | -0.46% | 0.87% | 1.21% | 1.8% | 4.5% | 6.82% | 2.97% | 6.51% | 1.67% | 5.63% |
| O=C1NC(=O)C(c2ccc(Cl)cc2)=C1Nc1ccc(Cl)c(C(=O)O)c1 | -1.69% | -1.52% | -2.06% | -1.58% | -1.65% | -1.06% | 2.37% | -0.84% | -5.23% | -4.79% | -0.29% | -0.46% | 0.31% | -0.42% | -1.75% | -1.95% | -2.17% | -1.54% | -1.54% | -1.25% |
| CCN1CCC(CC(=O)Nc2n[nH]c3nc(-c4cccs4)c(Br)cc23)CC1 | -2.05% | -0.11% | -3.94% | -1.99% | -2.82% | 2.59% | -0.66% | -2.54% | -7.57% | -4.43% | -1% | -0.59% | 0.24% | 0.47% | -2.28% | 0.61% | -2.08% | -1.67% | -1.91% | 0.59% |
